# Inconclusive results are not listed. Entries that show only a call come without a potency. The source made the active and inactive calls. The call rests on the fitted dose curve; in most records, active means well fitted inhibition curve with a large enough effect in the repeat runs; inconclusive means weak or mixed curves; inactive means no such curve, though single readings can be large or run the other way.
# Target: Cytochrome P450 2C19 (Homo sapiens) (UniProt P33261)
# Assay: Cytochrome P450 Family 2 Subfamily C Member 19 (CYP2C19) small molecule antagonists: luciferase reporter qHTS assay (AID 1671197); further: nearly all actives have a fitted effect of over 65% in size
# Settings: P450-Glo CYP2C19 enzyme, luciferin luminescence, 1 h; series mostly up to 52.9 µM
# Description: National Center for Advancing Translational Sciences [NCATS]
# U.S. Environmental Protection Agency [EPA]
# National Institutes of Environmental Health Sciences [NIEHS]
# National Toxicology Program [NTP]
# U.S. Food and Drug Administration [FDA]
# Cytochrome P450 (CYP) enzymes are membrane-bound hemeproteins that play a key role in metabolism of drugs and xenobiotics. Evaluation of the effect of chemicals on CYP isozymes is useful to minimize the adverse drug reactions and toxicities in drug development process. Tox21 chemicals were tested for their effect on CYP enzyme activities by using P450-Glo (TM) screening systems (Promega Corporation, Madison, WI). These systems provide a luminescent method containing proluciferin substrates and are converted to luciferin products by CYP isozymes. The luciferin products formed are detected with a luciferin detection reagent, and the amount of light produced is proportional to CYP activity. P450-Glo (TM) CYP2C19 screening system (Catalog. No. V9880) was used to detect the compounds that interfere in CYP2C19 activity. The positive control compound used for CYP2C19 assay is ketoconazole (Sigma-Aldrich, St. Louis, MO).
# Tox21 Assay Protocol Summary:
# Two ul of enzyme-substrate mix was dispensed into medium binding white/solid 1536-well plates (Greiner Bio-One North America Inc., Monroe, NC) using a BioRaptr Flying Reagent Dispenser (FRD, Beckman Coulter, Brea, CA). Compounds dissolved in DMSO and positive control (ketoconazole) were transferred to the assay plates at 23 nl using a Pintool station (Wako, San Diego, CA). The assay plates were incubated at room temperature for 10 min. Then 2 ul of NADPH regeneration solution was added to each well of the assay plates using an FRD and incubated at 37C for 1 h. The reaction was stopped by adding 4 ul of detection reagent using an FRD and after 20 min incubation at room temperature the luminescence signal was measured using a ViewLux plate reader (Perkin Elmer, Shelton, CT). Data were expressed as relative luminescence units.
# Potency means the concentration at half of the fitted maximal effect.
# Cytochrome P450 2C19 (Homo sapiens), sequence (P33261 whole entry, looked up): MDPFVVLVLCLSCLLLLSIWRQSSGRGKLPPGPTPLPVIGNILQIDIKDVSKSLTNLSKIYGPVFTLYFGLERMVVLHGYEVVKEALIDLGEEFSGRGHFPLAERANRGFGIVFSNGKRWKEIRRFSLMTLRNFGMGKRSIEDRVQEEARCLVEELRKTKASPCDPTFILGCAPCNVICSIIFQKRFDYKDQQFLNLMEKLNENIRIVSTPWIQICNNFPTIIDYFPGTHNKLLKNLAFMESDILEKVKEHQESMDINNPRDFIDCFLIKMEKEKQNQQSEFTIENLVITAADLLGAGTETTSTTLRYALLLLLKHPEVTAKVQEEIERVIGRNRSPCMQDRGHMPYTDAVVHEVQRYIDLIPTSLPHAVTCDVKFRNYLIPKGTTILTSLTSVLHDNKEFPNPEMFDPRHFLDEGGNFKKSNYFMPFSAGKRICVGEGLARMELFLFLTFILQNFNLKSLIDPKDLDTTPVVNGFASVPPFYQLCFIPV
row,Compound,Potency
1,OCCNCc1ccccc1,44.8 µM (active)
2,CC(CC=O)c1ccccc1 (stereo not given),15.9 µM (active)
3,O=S(=O)(Oc1ccc(Cl)cc1)c1ccccc1,0.894 µM (active)
4,ClCCOCCOCCCl,inactive
5,CCCCCCCCCOS(=O)(=O)O,79.6 µM (active)
6,CCCCCCCCCCCC(=O)OC[C@@H](O)[C@H]1OC[C@H](OCCO)[C@H]1OCCO,inactive
7,CN1Cc2cc(C(=O)N3CCC(C4CCNCC4)CC3)ccc2NC(CC(=O)O)C1=O (stereo not given),inactive
8,CC1OC(=O)C(C)OC1=O (stereo not given),inactive
9,CC(C)C[C@H]1C(=O)N2CCC[C@H]2[C@]2(O)O[C@](NC(=O)[C@@H]3C=C4c5cccc6[nH]c(Br)c(c56)C[C@H]4N(C)C3)(C(C)C)C(=O)N12,21.4 µM (active)
10,C[C@@H]1C[C@H]2O[C@@]3(O[C@@H]2C(C)(C)O)[C@H](O)[C@@]2(C)[C@@H]4CC[C@H]5C(C)(C)[C@@H](O[C@@H]6OC[C@@H](O)[C@H](O)[C@H]6O)CC[C@@]56C[C@@]46CC[C@]2(C)[C@@H]13,inactive
11,O=CC1CC=CCC1 (stereo not given),inactive
12,C=C1[C@H]2CC[C@@H]3[C@H]2C(C)(C)CCC[C@]13C,inactive
13,CCCCCCCCCCCCN1CCCCCC1=O,inactive
14,Cc1[nH]c(C)c(Cl)c(=O)c1Cl,inactive
15,Cc1cccc(C)c1OCC(=O)N[C@@H](Cc1ccccc1)[C@@H](O)C[C@H](Cc1ccccc1)NC(=O)[C@H](C(C)C)N1CCCNC1=O,21.9 µM (active)
16,Cc1ncc(CO)c(C=O)c1O,inactive
17,O=C1OC(=O)C2C3C=CC(C3)C12 (stereo not given),inactive
18,Brc1c2ccccc2cc2ccccc12,35.9 µM (active)
19,CNCCCN1c2ccccc2CCc2ccccc21,inactive
20,CC(=O)OC[C@H]1O[C@@H](n2ncc(=O)[nH]c2=O)[C@H](OC(C)=O)[C@@H]1OC(C)=O,inactive

row,Compound,Potency
1,CC(C)OC(=O)C(C)N(C(=O)c1ccccc1)c1ccc(F)c(Cl)c1 (stereo not given),3.56 µM (active)
2,CC(C)(COC(=O)c1ccccc1)COC(=O)c1ccccc1,20 µM (active)
3,O=C1CCC(=O)O1,inactive
4,CCO[C@H](Cc1ccc(OCCc2ccc(OS(C)(=O)=O)cc2)cc1)C(=O)O,inactive
5,CNC(=O)CN(CCN(CCN(CC(=O)[O-])CC(=O)NC)CC(=O)[O-])CC(=O)[O-].O.[Gd+3],inactive
6,COc1ccc(S(=O)(=O)N2C(=O)[C@@](c3ccccc3OC)(N3C[C@H](O)C[C@H]3C(=O)N(C)C)c3cc(Cl)ccc32)c(OC)c1,31.7 µM (active)
7,CCNc1cc(O)ccc1C,35.2 µM (active)
8,CC(C)(C)OCC1CO1 (stereo not given),inactive
9,CC(C)CC(=O)C1C(=O)c2ccccc2C1=O,39.9 µM (active)
10,CCCCCCCCCCCc1ccccc1,inactive
11,S=C([S-])NCCNC(=S)[S-].[Mn+2],17.8 µM (active)
12,Cc1ccc(C(=O)Oc2ccc(C(O)CNC(C)(C)C)cc2OC(=O)c2ccc(C)cc2)cc1 (stereo not given),inactive
13,CCCCCCCC#N,inactive
14,Clc1ccc(Cn2c(CN3CCCC3)nc3ccccc32)cc1,0.776 µM (active)
15,COc1cc(Cl)c(OC)cc1N,22.4 µM (active)
16,CCCCC(CC)COC(=O)CCCCCCCCC(=O)OCC(CC)CCCC (stereo not given),inactive
17,NCC(=O)CCC(=O)O,inactive
18,CCOC(=O)C(F)(F)F,inactive
19,CCCCCCCCCCCCCCOS(=O)(=O)O,inactive
20,O=C1C(O)=C(O)C(=O)C(O)=C1O,inactive

# From PubChem BioAssay (Tox21)
